Several values for one entry are separate records, joined by “and”; a condition that tells them apart may be missing. Equal entries are not always repeated. Inconclusive results are not listed. Activity calls are given as the source filed them. Calls follow the shape of the dose curve; as a rule, active = well fitted inhibition curve with a large enough effect; inconclusive = small, poorly fitted or top-dose-only effect; inactive = flat fitted curve, though single readings scatter.
Assays:
P93_24 = assay: qHTS profiling for inhibitors of Plasmodium falciparum proliferation (AID 504749); settings: P. falciparum in erythrocytes, SYBR Green DNA, 72 h; series mostly up to 28.7 µM
In short: (§1)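 P. falciparum-infected erythrocytes (0.3% parasitemia, 2.5% hematocrit) incubated with compound 72 h at 37 C, 5% CO2. Parasite DNA detected by SYBR Green after lysis, overnight at room temperature; normalised to 0.29 uM artemisinin and DMSO.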

P94_40 = assay: as above; settings: P. falciparum in erythrocytes, SYBR Green DNA, 72 h; series mostly up to 28.7 µM
In short: as §1

PAD = assay: as above; settings: P. falciparum in erythrocytes, SYBR Green DNA, 72 h; series mostly up to 28.7 µM
In short: as §1

PC15 = assay: as above; settings: P. falciparum in erythrocytes, SYBR Green DNA, 72 h; series mostly up to 28.7 µM
In short: as §1

PC26 = assay: as above; settings: P. falciparum in erythrocytes, SYBR Green DNA, 72 h; series mostly up to 28.7 µM
In short: as §1

PC49 = assay: as above; settings: P. falciparum in erythrocytes, SYBR Green DNA, 72 h; series mostly up to 28.7 µM
In short: as §1

SC27B = assay: as above; settings: P. falciparum in erythrocytes, SYBR Green DNA, 72 h; series mostly up to 28.7 µM
In short: as §1

TAB109 = assay: as above; settings: P. falciparum in erythrocytes, SYBR Green DNA, 72 h; series mostly up to 28.7 µM
In short: as §1

TAB113 = assay: as above; settings: P. falciparum in erythrocytes, SYBR Green DNA, 72 h; series mostly up to 28.7 µM
In short: as §1

TAB165 = assay: as above; settings: P. falciparum in erythrocytes, SYBR Green DNA, 72 h; series mostly up to 28.7 µM
In short: as §1

CRL-7250 = normal cell line; assay: Cytotoxic Profiling of Annotated Libraries Using Quantitative High-Throughput Screening (AID 1296008); settings: Five cell lines viability, CellTiter-Glo ATP luminescence, 48-72 h; max response: hits give low values; as to max response: % is scaled to controls: 0 for no effect and ±100 for the full control effect
In short: (§2)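 Cells exposed to compounds for 48 or 72 hr at 37 degrees Celsius. Viability read as ATP-coupled luminescence with CellTiter-Glo after 10 min at room temperature.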

HEK293 = assay: as above; settings: Five cell lines viability, CellTiter-Glo ATP luminescence, 48-72 h; max response: hits give low values
In short: as §2

KB-3-1 = assay: as above; settings: Five cell lines viability, CellTiter-Glo ATP luminescence, 48-72 h; max response: hits give low values
In short: as §2

NIH3T3 = assay: as above; settings: Five cell lines viability, CellTiter-Glo ATP luminescence, 48-72 h; max response: hits give low values
In short: as §2

MCC-13 = assay: qHTS assay to identify novel small-molecules to repurpose for Merkel cell carcinoma treatment (AID 1296009); settings: MCC and control cell lines, CellTiter-Glo viability, 72 h; series mostly up to 46 µM
In short: (§3)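 Cells were treated for 72 hr at 37 degree celsius with compounds in 8- or 11-point dose response. Viability was read by CellTiter-Glo luminescence, normalized to no-cell (cytotoxicity) and DMSO controls.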

W2 = assay: qHTS profiling for inhibitors of Plasmodium falciparum proliferation (AID 504749); settings: P. falciparum in erythrocytes, SYBR Green DNA, 72 h; series mostly up to 28.7 µM
In short: as §1

HaCat [1] = assay: Cytotoxic Profiling of Annotated Libraries Using Quantitative High-Throughput Screening (AID 1296008); settings: Five cell lines viability, CellTiter-Glo ATP luminescence, 48-72 h; max response: hits give low values; as to max response: % is scaled to controls: 0 for no effect and ±100 for the full control effect
In short: as §2

HACAT [2] = assay: qHTS assay to identify novel small-molecules to repurpose for Merkel cell carcinoma treatment (AID 1296009); settings: MCC and control cell lines, CellTiter-Glo viability, 72 h; at 44.8 µM (top of the series) unless noted
In short: as §3

MCC-26 = assay: as above; settings: MCC and control cell lines, CellTiter-Glo viability, 72 h; series mostly up to 46 µM
In short: as §3

HEK293T = assay: as above; settings: MCC and control cell lines, CellTiter-Glo viability, 72 h; at 44.8 µM (top of the series) unless noted
In short: as §3
Also: nearly all actives have a fitted effect of over 60% in size.
Potency is read from the fitted curve at half-maximal effect.

Cc1nc2ccccc2n1Cc1ccc(Cl)cc1
inactive: Potency (P93_24) | Potency (P94_40) | Potency (PAD) | Potency (PC15) | Potency (PC26) | Potency (PC49) | Potency (SC27B) | Potency (TAB109) | Potency (TAB113) | Potency (TAB165) | max response (KB-3-1) -8.87% | max response (NIH3T3) -22.4% | Potency (MCC-13)
active: Potency (CRL-7250) 2.11 µM | Potency (HEK293) 1.68 µM

N=C1N=C(N)c2cc3ccccc3cc21
active: Potency (CRL-7250) 17.2 µM | Potency (HEK293) 19.3 µM | Potency (NIH3T3) 10.9 µM | Potency (MCC-13) 43.3 µM

Cc1cc(O)c2ccccc2c1O
active: Potency (W2) 9.53 µM
inactive: Potency (P93_24) | Potency (P94_40) | Potency (PAD) | Potency (PC15) | Potency (PC49) | Potency (SC27B) | Potency (TAB109) | Potency (TAB113) | Potency (TAB165) | max response (CRL-7250) -18% | outcome (HaCat [1]) | max response (KB-3-1) 6.5% | outcome (HACAT [2]) | Potency (MCC-13) | Potency (MCC-26)

CC1(C)S[C@@H]2[C@H](NC(=O)[C@H](N)c3ccc(O)cc3)C(=O)N2[C@H]1C(=O)O
inactive: max response (CRL-7250) -12.2% | outcome (HEK293) | max response (KB-3-1) 11.9% and 8.22% | outcome (NIH3T3) | outcome (HEK293T)

CCCCC1C(=O)N(c2ccccc2)N(c2ccc(O)cc2)C1=O (stereo not drawn)
active: Potency (HEK293) 4.73 µM | Potency (NIH3T3) 15 µM | Potency (MCC-13) 9.44 µM
inactive: max response (KB-3-1) -9.78% | Potency (MCC-26)

O=Cc1ccc(O)c(O)c1O
active: Potency (HEK293) 26.6 µM
inactive: outcome (HaCat [1]) | outcome (HACAT [2]) | Potency (MCC-13)

COC(=O)C1=C(C)NC(C)=C(C(=O)OCC(C)=O)C1c1ccccc1[N+](=O)[O-] (stereo not drawn)
inactive: outcome (HEK293) | outcome (HaCat [1]) | max response (NIH3T3) -4.97% | outcome (HACAT [2]) | outcome (HEK293T)

Cc1onc(-c2c(F)cccc2Cl)c1C(=O)N[C@@H]1C(=O)N2[C@@H]1SC(C)(C)[C@@H]2C(=O)O
inactive: max response (CRL-7250) -6.01% | outcome (HEK293) | max response (KB-3-1) 3.63% and 6.4% | outcome (KB-3-1) | max response (NIH3T3) -7.78% | outcome (HEK293T)

O=C(OCc1ccccc1)c1ccccc1
inactive: Potency (P93_24) | Potency (P94_40) | Potency (PAD) | Potency (PC15) | Potency (PC26) | Potency (PC49) | Potency (SC27B) | Potency (TAB109) | Potency (TAB113) | Potency (TAB165) | Potency (W2) | max response (HEK293) -2.07% | max response (HaCat [1]) 4.92% | max response (KB-3-1) 3.34% | max response (NIH3T3) 0.848% | Potency (MCC-13)

CCCCN(CC)c1nc(C)nc2c1c(C)cn2-c1c(C)cc(C)cc1C
inactive: max response (CRL-7250) -5.83% | max response (HaCat [1]) 4.42% | max response (KB-3-1) -14.3% | max response (NIH3T3) -2.65%

CN(C)c1ccc(N=NS(=O)(=O)O)cc1
inactive: max response (HaCat [1]) -1.75% | max response (KB-3-1) -10.4% | max response (NIH3T3) 2.87% | Potency (MCC-13) | Potency (MCC-26)

Fc1ccc2[nH]c(CN3CCN(c4ccccn4)CC3)cc2c1
inactive: max response (CRL-7250) -22.3% | max response (KB-3-1) -22.6% | max response (NIH3T3) -28.5%

O=C1CN(/N=C/c2ccc([N+](=O)[O-])o2)C(=O)N1
inactive: outcome (CRL-7250) | max response (HaCat [1]) 1.83% | max response (KB-3-1) -3.33% | outcome (NIH3T3) | Potency (MCC-26)

— PubChem BioAssay (NCATS)
